Reference: article PMC4552634, “A New Set of Chemical Starting Points with Plasmodium falciparum Transmission-Blocking Potential for Antimalarial Drug Discovery” (PLoS ONE, 2015)
Hit rate of the full screen: of about 13,000 compounds, about 3,200 (25%) showed an effect of 50% or more. Some of the results follow.

What follows are molecules tested on P. falciparum stage V gametocytes. Conditions: 48 h, 5 µM; inhibitor.
Design: BacTiter-Glo ATP luminescence viability of purified stage V gametocytes in 384-well plates, per cent inhibition versus DMSO

SMILES | % Inhibition [%]
COc1cc(C(=O)N2CCOC(CCN3CCC(c4ccc(Cl)cc4)CC3)(c3ccc(Cl)c(Cl)c3)C2)cc(OC)c1OC (stereo not drawn) [TCMDC-135566] | -3.164
CC(C)(C)c1ccc(CN2CCC(NC(=O)c3ccc(-c4ccccc4Cl)s3)CC2)cc1 [TCMDC-134351] | 7.857
Cc1cccc2nc(-c3cccc(-c4cccc(C(=O)NCCc5cn(C)cn5)c4)c3)[nH]c12 [TCMDC-132494] | -97.59
CCOC(=O)c1cnc2c(C(F)(F)F)cccc2c1Nc1ccc(O)cc1 [TCMDC-125649] | -55.53
CCN(CC)CCN(Cc1ccc(-c2ccc(C(F)(F)F)cc2)cc1)C(=O)Cn1c(CCc2ccc(F)c(F)c2)nc(=O)c2ccccc21 [TCMDC-140948] | 78.31
CN1CCN(c2ccc(Nc3ccnc4ccc(-c5ccccc5)cc34)cc2)CC1 [TCMDC-123917] | -37.23
CCN(CCCN1CCCCC1)c1cc(C)nc(Nc2ccc(Cl)cc2C)n1 [TCMDC-132447] | 51.94
COc1ccc(C2(CNCC(O)c3cccc([N+](=O)[O-])c3)CCCCC2)cc1OC (stereo not drawn) [TCMDC-125753] | 32.79
CCc1cn2c3c(cc(C(=O)N[C@@H](Cc4ccccc4)[C@H](O)CNC(C)(C)c4cccc(OC)c4)cc13)N(C)S(=O)(=O)C2 [TCMDC-135393] | 41.96
O=C(/C=C/c1ccc(Cl)cc1Cl)NCCCCCN1CCC(c2c[nH]c3ccccc23)CC1 [TCMDC-139696] | 89.84
CCN1CCN(c2cc(C)c3cc(NC(=O)c4cccc(C(F)(F)F)c4)ccc3n2)CC1 [TCMDC-125572] | -33.11
Cc1[nH]c(C)c(-c2ccc(S(=O)(=O)c3ccc(Cl)cc3)cc2)c(=O)c1Br [TCMDC-137414] | 77.4
CCCC(=O)Nc1ccc(OCCCN(Cc2ccccc2C(F)(F)F)c2ccc(C#N)c(C(F)(F)F)c2)cc1 [TCMDC-135466] | 20.73
CCCc1cc(N2CCC(N3CCCC3)CC2)nc(Nc2ccc(Cl)cc2)n1 [TCMDC-132386] | 18.02
COc1cc2c(C3CCN(CC4CCN(C(=O)/C=C/c5ccc(Cl)c(Cl)c5)CC4)CC3)c[nH]c2cn1 [TCMDC-140246] | -34.41
COc1ccc2nccc([C@@H](O)CN3CCC(NCc4ccc5cccc(O)c5n4)CC3)c2c1 [TCMDC-140715] | -19.01
COc1cc2nc(N(C)Cc3cc4c(Cl)cccc4s3)nc(N)c2cc1OC.Cl [TCMDC-131890] | 62.52

SMILES | % Inhibition [%]
O=C(/C=C/c1ccc(-c2nc3ccc(Cl)cc3[nH]2)cc1)NC1CCN(Cc2ccccc2)CC1 [TCMDC-140443] | 63
CN1CCc2cc(I)c(O)cc2C1Cc1ccccc1Cl (stereo not drawn) [TCMDC-137321] | -44.87
Cc1ccc(S(=O)(=O)NC2CCN(CCNC(=O)Nc3cc(C)nc4ccccc34)C2)cc1 (stereo not drawn) [TCMDC-136143] | 91.8
NC(N)=NN=Cc1ccc2c(ccc3ccccc32)c1 [TCMDC-137912] | 86.91
Cc1[nH]c2cc(Cl)ccc2c1C1=CCN(CCCCC2(C)C(=O)Nc3c(F)cccc32)CC1 (stereo not drawn) [TCMDC-140946] | -93.15
O=C(NC1CCN(CC2(c3ccc(Cl)cc3)CCCCC2)CC1)c1ccn[nH]1 [TCMDC-124828] | 65.33
Cc1ccc(OC2CCN(CCCCC3(C)C(=O)Nc4ccccc43)CC2)cc1 (stereo not drawn) [TCMDC-140795] | -17.97
COc1ccc2c(c1)CCN(CCN1CCC(CNC(=O)c3ccc(-c4ccc(C#N)cc4)cc3)CC1)C2 [TCMDC-138881] | -33.61
CC(Cc1ccc(NC(=O)[C@H](C)NCCc2cccc(Cl)c2)cc1)NCCc1cccc(Cl)c1 (stereo partly drawn) [TCMDC-139830] | 21.29
OC(CNCc1ccccc1OCc1ccccc1)c1cccc(I)c1 (stereo not drawn) [TCMDC-140522] | 41.43
Cc1cc(F)ccc1[C@H]1CNCCN1C(=O)N(C)C(C)(C)c1cc(C(F)(F)F)cc(C(F)(F)F)c1 [TCMDC-138568] | 62.57
Nc1ncc(-c2ccsc2)c2ccc(-c3cnc[nH]3)cc12 [TCMDC-135369] | -1.546
Cc1cc(NC(=O)NCCN2CCC(NS(=O)(=O)c3ccccc3F)CC2)c2ccccc2n1 [TCMDC-136137] | 1.757
CC[C@H](C)CNC(=O)c1cccc(-c2cccc(CN3CCC(N4CCCC4)CC3)c2)n1 [TCMDC-134224] | 16.22
CC1(C)N=C(N)N=C(N)N1OCCCNC(=O)c1ccc(C(=O)NCCCON2C(N)=NC(N)=NC2(C)C)cc1 [TCMDC-131677] | 3.216
NCCNc1ccc([N+](=O)[O-])cc1C(=O)Nc1cccc(Cl)c1 [TCMDC-123690] | 33.32
